Laboratory results taken from PubChem BioAssay (NCI).
About 83,000 compounds went through this panel and 20% of them were active in at least one assay; those are over-represented in the sample as a whole.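 Cell lines were cultured in 96-well plates, exposed to a single compound concentration, and assessed for percent growth 48 hours later.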 The source made the active and inactive calls. The calls were made as follows: active = growth percent below 10; inactive = the rest.

What follows are molecules tested on HS 578T breast (assay: NCI-60 one-dose screen, 48 h (100 = growth as untreated, 0 = no growth, -100 = all killed)). Settings: 10 µM.

SMILES	growth
O=S(=O)(Nc1ncccn1)c1ccc(-n2c(-c3ccccc3)nc(-c3ccccc3)c2-c2ccccc2)cc1	81% (inactive)
COc1ccc(-c2cc(-c3cc(C(=O)c4ccccc4)n4ccc(C)cc34)nc(N)c2C#N)cc1	8.95% (active)
N#Cc1ccc(NC(=O)CSc2ccc(-c3ccc(Br)cc3)nn2)cc1	72.9% (inactive)
CCCn1c(O)c(N=Nc2nc(-c3cc4ccccc4oc3=O)cs2)c2cc(Br)ccc21	83.4% (inactive)
COc1cc2oc(-c3cccc(C(=O)Nc4ccc(Cl)cc4)c3)cc(=O)c2c(OCCNC(=O)CNC(=O)OC(C)(C)C)c1OC	62.8% (inactive)
CCCCOc1ccc(Nc2nc3ccccc3nc2Nc2ccc(OCCCC)cc2)cc1	103% (inactive)
COc1cc(NC(=O)CSc2nnc(-c3ccc4nc(-c5ccc(Cl)cc5)[nH]c4c3)o2)cc(OC)c1OC	50.6% (inactive)
O=C(NO)c1ccc(CNC(=O)[C@H]2Cc3c([nH]c4ccccc34)[C@H](c3ccc(Cl)cc3)N2)cc1	6.12% (active)
N#Cc1c(NC(=O)c2ccc(C(F)(F)F)c(Cl)c2)sc2c1CCC(=O)C2	-26% (active)
O=C(Cc1ccc2c(c1)CN(C1CCC(=O)NC1=O)C2=O)NCc1cccc2ccccc12 (stereo not drawn)	-11.3% (active)
CCOC(=O)CNC(=O)CN(Cc1ccccc1)C(=O)[C@@]1(C)CCC[C@]2(C)[C@H]3C[C@H]4C(C(C)C)=C[C@]3(CC[C@H]21)[C@@H]1C(=O)OC(=O)[C@@H]14	60.3% (inactive)
O=C(NCCCCCCCCCC[P+](c1ccccc1)(c1ccccc1)c1ccccc1)c1ccc(-n2nc(-c3ccccc3O)nc2-c2ccccc2O)cc1	-22.1% (active)
COc1ccc2[nH]c(=O)c(CSc3ccc(Nc4nccc(-c5ccc(Cl)cc5)n4)cc3)cc2c1	63.8% (inactive)
CCOC(=O)C1=C(N)N(c2ccccc2)C2=C(C(=O)CC(C)(C)C2)C1c1ccccc1OC (stereo not drawn)	106% (inactive)
COc1cccc2nc(Nc3cccc(NC(=O)c4ccc(CN5CCCN(C)CC5)c(C(F)(F)F)c4)c3)ccc12	-61.7% (active)
COc1cc(C2CC(c3ccc(C)cc3)=Nc3c(N)nc(N)nc3N2)ccc1Oc1nc(Nc2ccc(F)cc2)nc(N(C)C)n1 (stereo not drawn)	57.6% (inactive)
CC(=O)Nc1ccc(-c2cn(-c3cccc(C(=O)Nc4ccc(Cl)c(C(F)(F)F)c4)c3)nn2)cn1	-12% (active)

SMILES	growth
Cc1cc(C(F)(F)F)ccc1C(=O)Nc1sc2c(c1C#N)CCC(=O)C2	-7.86% (active)
COc1ccc(OC)c(/C=N/NC(=O)c2ccc3nc(-c4ccc(Cl)cc4)[nH]c3c2)c1	51.2% (inactive)
CC1=N/C(=C\c2ccc(N(C)C)cc2)C(=O)N1CCc1ccc(S(N)(=O)=O)cc1	91.6% (inactive)
Cc1ccc(-c2cc(C(=O)N=Nc3c(O)[nH]c4ccc(Br)cc34)c3ccccc3n2)cc1	67.5% (inactive)
COc1ccccc1C(=O)NNC(=O)CSc1nc2c(c(=O)[nH]1)CCCC2	108% (inactive)
C=C1CCC2C3(C)COC(c4cccc(F)c4)OC3CCC2(C)C1CC(O)C1=CCOC1=O (stereo not drawn)	74.6% (inactive)
C=C1CCC2C3(C)COC(c4c(F)cccc4F)OC3CCC2(C)C1C/C=C1/C(=O)OCC1O (stereo not drawn)	17.5% (inactive)
Nc1nnc(-c2c[nH]c3ccc(F)cc23)c(-c2c[nH]c3ncccc23)n1	29.1% (inactive)
CC(=O)NS(=O)(=O)c1ccc(NC(=O)CSC2=NC(c3ccccc3)C(C(C)=O)=C(C)N2)cc1 (stereo not drawn)	107% (inactive)
COC1=C[C@@]23CCC(=O)N2CCc2cc4c(cc2[C@H]3[C@H]1OC(=O)C(C)(C)O)OCO4	98.1% (inactive)
Nc1nc(-c2ccccc2)cs1	55.8% (inactive)
COC(=O)c1c(C(=O)OC)c2n(c1C)[C@@H]([C@@H](C)[C@H]1CC[C@H]3[C@@H]4CCC5=CC(=O)CC[C@]5(C)[C@H]4CC[C@]13C)SC2	56.6% (inactive)
C/C(=N\NC(N)=S)c1ccc(Nc2nc(SC(C)C)nc(-c3ccccc3)c2C#N)cc1	18.7% (inactive)
COc1ccc(-c2cc(-c3cc(C(=O)c4ccc(Br)cc4)n4ccc(C)cc34)nc(N)c2C#N)cc1	90.8% (inactive)
CC(=O)Nc1ccc(-n2cnc3cc(-c4ccc(NS(C)(=O)=O)cc4)ccc32)cc1	57.9% (inactive)
O=c1cc(-c2ccccc2)oc2cc(OCCCCNCc3ccccc3)cc(O)c12	39.6% (inactive)
